This passage reports growth results from PubChem BioAssay (NCI).

The panel holds about 83,000 compounds, 20% with a hit somewhere; the sample as a whole holds those more often.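 Testing used 96-well plates and a 48-hour single-concentration exposure. Example: -40 means 40% of the starting cells died.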 Unmarked numbers belong to inactive results. Active and inactive are the calls of the source. How the source made its calls: active means growth percent below 10; inactive means the rest.

Common to all, as to test: NCI-60 one-dose screen, 48 h (100 = growth as untreated, 0 = no growth, -100 = all killed)
What all share (settings): 10 µM

In assay [1] the test system is DU-145 prostate.
For assay [2], the system named is K-562 leukemia.
In assay [3] the test system is MALME-3M melanoma.
Assay [4] relates to MDA-MB-231 breast.
The subject of assay [5] is RXF 393 renal.
The test system of assay [6] is SF-268 CNS.
For assay [7], the system named is SF-295 CNS.
The subject of assay [8] is SF-539 CNS.
Assay [9] relates to UACC-257 melanoma.
The subject of assay [10] is M14 melanoma.
For assay [11], the system named is HCT-15 colon.
Assay [12] concerns HT29 colon.
Assay [13] concerns SNB-75 CNS.
In assay [14] the test system is SNB-19 CNS.
For assay [15], the system named is U251 CNS.
Assay [16] deals with PC-3 prostate.
In assay [17] the test system is SK-MEL-5 melanoma.
Assay [18] concerns UACC-62 melanoma.
The test system of assay [19] is LOX IMVI melanoma.
In assay [20] the test system is SK-MEL-28 melanoma.

Regarding `COc1ccc2c(c1)OC(N)=C(C#N)C2c1cc(OC)c(OC)c(OC)c1` (stereo not given), the growth in assay [1] was -19.5% (active); in assay [2], 7.08% (active); in [3], 26.9%; in [4] it was 4.49% (active); in assay [5], 38.7%; in assay [6], 22.8%. The growth in assay [7] was 4.98% (active); in assay [8] it was 4.42% (active); in [9] it was 68.2%; in assay [10], 5.11% (active); in [11] it was 14.2%; in assay [12] it was 0.78% (active). Moreover, the growth is 44.7% in assay [13]; 44.7% in assay [14]; 6.72% (active) in assay [15]; 19.7% in assay [16]; -46.2% (active) in assay [17]; 39% in [18]. For the same compound, the growth is 12.7% in [19] and 62.7% in assay [20].
For the compound `CN1C(=O)C2(Nc3cc(Cl)ccc3S2)c2cc(Cl)ccc21` (stereo not given), the growth is 104% in assay [1]; 75.4% in [2]; 113% in [3]; 69.3% in assay [4]; 106% in assay [5]; 93.8% in assay [6]. In addition, the growth in assay [7] was 99.3%; in [8], 106%; in [9], 101%; in assay [10] it was 102%; in assay [11], 76.7%; in assay [12], 101%. Besides, the growth in [13] is 69.2%; in [14] it was 97.2%; in assay [15], 93.2%; in assay [16], 73.7%; in assay [17] it was 84.9%; in assay [18] it was 69.9%. The results for the growth in [19] and in [20] were 78.8% and 101%, respectively.
As for `CC(C)N(CCOc1cccc(-c2nc3sccn3c2-c2ccnc(S(C)(=O)=O)n2)c1)C(C)C`, the growth in assay [1] is 89.8%; in assay [2], 69.1%; in assay [3], 91.3%; in [4], 57.8%; in [5], 65.3%; in assay [6], 92.5%. Moreover, the growth was 103% in assay [7]; 91.9% in assay [8]; 104% in [9]; 111% in assay [10]; 81.8% in assay [11]; 54.5% in [12]. In addition, the growth in [13] was 78%; in [14], 101%; in [15] it was 83.8%; in assay [16], 72.7%; in assay [17] it was 3.97% (active); in [18], 84.1%. In addition, the growth is 84.3% in [19] and 99.3% in assay [20].
`NC(N)=N/N=C(\N=Nc1ccccc1)c1ccc(Cl)cc1`: the growth in assay [1] was 47.3%; in assay [2] it was 1.17% (active); in [3], 85.6%; in assay [4], -12.5% (active); in assay [5], 41.5%; in assay [6], 34.2%. The growth in assay [7] was -5.99% (active); in assay [8] it was 19.7%; in [9] it was 70.9%; in assay [10], 10.2%; in assay [11], 22.1%; in assay [12], 21.2%. Besides, the growth is 60.6% in [13]; 81.9% in assay [14]; 36.3% in assay [15]; 25.1% in [16]; 65.1% in assay [17]; -29.6% (active) in [18]. Also, the values for the growth in [19] and in assay [20] were -7.27% (active) and 75.3%, respectively.
In the case of `CN(C)CCCOc1ccccc1NC1=C(Cl)C(=O)C(Nc2ccccc2OCCCN(C)C)=C(Cl)C1=O`, the growth in [1] is -97.2% (active); in assay [2], -25.3% (active); in assay [3], -77.6% (active); in assay [4], -71.9% (active); in [5] it was -98.2% (active); in assay [6], -88.1% (active). The growth in [7] is -58.8% (active); in assay [8] it was -96.6% (active); in [9] it was -92.9% (active); in assay [10] it was -68.8% (active); in assay [11], -49% (active); in assay [12], -51% (active). Moreover, the growth in [13] was 35%; in assay [14], -87.1% (active); in [15], -86.1% (active); in assay [16], -20.8% (active); in assay [17], -96.3% (active); in assay [18], -77.8% (active). The growth was -74.9% (active) in assay [19] and 14.1% in assay [20].
As for `COc1cc2c(Nc3ccc(-c4ccc(N)cc4)cc3)ncnc2c(OC)c1OC`, the growth was 34.9% in assay [1]; 11% in [2]; 36.5% in assay [3]; 56.9% in assay [4]; 103% in assay [5]; 52.6% in assay [6]. Moreover, the growth was -33.2% (active) in assay [7]; 17.5% in assay [8]; 43.8% in assay [9]; 13.8% in assay [10]; 28.8% in assay [11]; 46.2% in [12]. In addition, the growth in assay [13] is 82.8%; in assay [14] it was 51.1%; in [15], 42.6%; in assay [16] it was 47.3%; in [17], -25.1% (active); in assay [18], 7.02% (active). In addition, the values for the growth in [19] and in [20] were 31.1% and 75.6%, respectively.
Turning to `CN(C)CCCOc1ccc(NC2=C(Cl)C(=O)C(Nc3ccc(OCCCN(C)C)cc3)=C(Cl)C2=O)cc1`, the growth in assay [1] is -95.8% (active); in [2], -11.7% (active); in [3], -71.7% (active); in assay [4], -80.2% (active); in [5] it was -97.9% (active); in assay [6], -51.2% (active). Besides, the growth in assay [7] is -22.8% (active); in [8] it was -87.9% (active); in assay [9] it was -88.2% (active); in [10], -71.8% (active); in [11] it was -82% (active); in [12], -54.1% (active). In addition, the growth in assay [13] is -77.9% (active); in assay [14], -48.6% (active); in assay [15], -91.2% (active); in assay [16] it was -7.37% (active); in [17], -96.6% (active); in assay [18] it was -74.9% (active). Besides, the growth in [19] is -80.5% (active); in assay [20], 39.4%.
For the compound `Nc1ncnc2c1ncn2C1(CO)OCC(O)C(O)C1O` (stereo not given), the growth in assay [1] is 104%; in [2], 110%; in [3], 98.6%; in [4], 109%; in assay [5], 110%; in assay [6], 95.3%. The growth in assay [7] is 101%; in assay [8], 96.5%; in [9], 101%; in [10] it was 97%; in assay [11], 105%; in [12], 88.8%. In addition, the growth was 90.6% in assay [13]; 103% in assay [14]; 101% in assay [15]; 103% in assay [16]; 103% in assay [17]; 105% in assay [18]. Besides, the values for the growth in [19] and in assay [20] were 94.4% and 105%, respectively.
